The source of these data is PubChem BioAssay (NCI).

Each structure is given as a SMILES string. This is part of a sample that, as a whole, favours compounds with a hit. Of some 83,000 tested, about 20% had one in any assay.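 Activity criterion: percent growth below 10, measured after cells in 96-well plates were exposed to a single compound concentration for 48 hours.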 A number with no mark means an inactive call.

The subject of the assay is SNB-19 CNS. Nature of the assay: NCI-60 one-dose screen, 48 h (100 = growth as untreated, 0 = no growth, -100 = all killed). Particulars: 10 µM unless noted.
Regarding `CCCOc1ccc2nc(NC(=O)OC)[nH]c2c1`, the growth was 34%.
Take `COc1cccc(/C=C2\Oc3cc(OCCN4CCCC4)ccc3C2=O)c1`: the growth is 102%.
Next, `COc1ccc(/C=C2\Oc3cc(OCCCCN4CCCC4)ccc3C2=O)cc1`: 83.7%.
As for `COc1cccc(-c2nn(C(C)(C)C)cc2-c2ccnc(NCCCNS(=O)(=O)c3cccc4ccccc34)c2)c1`, the growth was 100%.
As to `COc1cccc(-c2nc3sccn3c2-c2ccnc(NCCCNS(=O)(=O)c3c(Cl)cccc3Cl)c2)c1`, the growth was 78.7%.
Next, `O=C1c2cc3c(cc2-c2c1c1cc(F)c(F)cc1c(=O)n2CCCn1ccnc1)OCO3`: 15.7%; `O=C(/C=C/c1cccc(Cl)c1)c1ccc(O)c(CN2CCN(c3cc4c(cc3F)c(=O)c(C(=O)O)cn4C3CC3)CC2)c1`: 35.9%.
Next, `CCCn1c(=O)[nH]c(N)c([C@H]2c3ccccc3Oc3[nH]c(=O)n(CCC)c(=O)c32)c1=O`: 97.8%.
The value for `N#CCCN=Nc1c(O)[nH]c2ccc(F)cc12` was 101%.
For the compound `COc1ccc(-c2n[nH]nc2-c2csc3ccccc23)cc1OC`, the growth is 30.4%.
The value for `COc1cc(/C=C/c2cc(O)c3cc(C(C)=O)c(=O)oc3c2)cc2c1O[C@]1(C)CC[C@@H](O)C(C)(C)[C@H]1C2` was 48.1%.
The value for `O=C(N=Nc1c(O)[nH]c2ccc(Br)cc12)c1cc(-c2ccccc2)on1` was 102%; that for `CSc1nc(NCc2ccccc2)c(C#N)c(-c2cccc([N+](=O)[O-])c2)n1` was 94.9%; that for `O=S(=O)(Nc1ccc(Cl)c(F)c1)c1ccc(-c2cnc(C3CC3)o2)cc1` was 44.9%.
Regarding `CC1(C)CC[C@]2(C(=O)Nc3ccccn3)CC[C@]3(C)C(=CC[C@@H]4[C@@]5(C)C/C(=C/c6cccnc6)C(=O)C(C)(C)[C@@H]5CC[C@]43C)[C@H]2C1`, the growth was 63.8%.
Next, `O=S(=O)(Nc1ccc(Br)c(Cl)c1)c1ccc(-c2cnc(C3CC3)o2)cc1`: 35%; `C=C(C)[C@@H]1CC[C@]2(C(N)=O)CC[C@]3(C)[C@H](CC[C@@H]4[C@@]5(C)C/C(=C/c6ccco6)C(=O)C(C)(C)[C@@H]5CC[C@]43C)[C@@H]12`: 94.5%; `Cc1nc2c3c(-c4ccccc4)c(-c4ccccc4)oc3ncn2n1`: 96.6%.
The value for `COc1cccc(-c2nn(C(C)(C)C)cc2-c2ccnc(NCCCNS(=O)(=O)c3ccc(C)cc3)c2)c1` was 102%.
Next, `COc1ccc(-c2nc3ccc(-c4nc5ccc(N6CCN(c7ccc(F)cc7)CC6)cc5[nH]4)cc3[nH]2)cc1OC`: 117%; `O=C1NC(=S)NC(=O)C1CC(=O)n1c(-c2ccccc2)nc2ccccc21`: 94.8%; `CSc1nc(NCCN2CCOCC2)c(C#N)c(-c2cccc([N+](=O)[O-])c2)n1`: 95.2%.
Take `N#Cc1c(-c2ccc(Cl)cc2)nc(N=Nc2c(O)[nH]c3ccc(Cl)cc23)nc1N1CCOCC1`: the growth is 101%.
As to `Cc1ccc(NS(=O)(=O)c2ccc(-c3cnc(C4CC4)o3)cc2)cc1C`, the growth is 46.8%.
Next, `Oc1ccccc1-c1nnc(CNc2ccc(Cl)cc2)o1`: 41.9%.
